In PubChem BioAssay (NCI):
This is part of a sample that, as a whole, favours compounds with a hit. Of some 79,000 tested, about 15% had one in any assay. A number with no mark means an inactive call. The source made the active and inactive calls. No stated cut-off is given here; in the data, active means growth inhibition above about 70%; inactive means the rest.

How the values were obtained:
[1] = NCI Yeast Anticancer Drug Screen. Data for the rad50 strain (AID 155);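 further: 0% = growth of vehicle-only cultures of the same strain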; details: S. cerevisiae rad50 strain growth inhibition, active compounds read high
Summary of the method: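 Compounds were tested on a yeast strain with an engineered DNA damage repair alteration; the reported value is growth inhibition normalised to vehicle treatment.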

[2] = NCI Yeast Anticancer Drug Screen. Data for the mec2-1 strain (AID 157); details: S. cerevisiae mec2-1 strain, active compounds read high
Summary of the method: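 Each compound was tested on mec2-1 yeast, a strain altered in DNA damage repair or cell cycle control. Growth inhibition is reported relative to vehicle.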

[3] = NCI Yeast Anticancer Drug Screen. Data for the sgs1 mgt1 strain (AID 161);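 further: 0% = growth of cultures given vehicle only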; details: S. cerevisiae sgs1 mgt1 strain, active compounds read high
Summary of the method: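 Inhibition of yeast growth, normalised to vehicle-treated controls, is reported for a strain bearing genetic alterations in DNA damage repair.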

[4] = NCI Yeast Anticancer Drug Screen. Data for the cln2 rad14 strain (AID 165);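 further: 0% = growth equal to vehicle treated cultures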; details: S. cerevisiae cln2 rad14 strain, active compounds read high
Summary of the method: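 Test compounds were added to cln2 rad14 yeast cultures; inhibition of growth was then determined by comparison with vehicle treatment.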

[5] = NCI Yeast Anticancer Drug Screen. Data for the bub3 strain (AID 167); details: S. cerevisiae bub3 mutant strain, active compounds read high
Summary of the method: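 Growth of a checkpoint-deficient yeast mutant is measured after compound exposure. Values represent inhibition relative to vehicle.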

[6] = NCI Yeast Anticancer Drug Screen. Data for the mlh1 rad18 strain (AID 175); details: S. cerevisiae mlh1 rad18 strain growth inhibition, active compounds read high
Summary of the method: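 Inhibition values reflect reduced growth of mutant yeast versus vehicle-treated controls following compound exposure; the mutations affect DNA damage repair.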

[7] = at 5.0 µM (retest, dose inferred, filed as 0.5)
[8] = at 50.0 µM (retest, dose inferred, filed as 5.0)

Row | SMILES | growth inhibition [1, 7] | growth inhibition [1, 8] | growth inhibition ([1]; at 50.0 µM) | growth inhibition [2, 7] | growth inhibition [2, 8] | growth inhibition ([2]; at 50.0 µM) | growth inhibition [3, 7] | growth inhibition [3, 8] | growth inhibition ([3]; at 50.0 µM) | growth inhibition [4, 7] | growth inhibition [4, 8] | growth inhibition ([4]; at 50.0 µM) | growth inhibition [5, 7] | growth inhibition [5, 8] | growth inhibition ([5]; at 50.0 µM) | growth inhibition [6, 7] | growth inhibition [6, 8] | growth inhibition ([6]; at 50.0 µM)
1 | CN(C)CCOC1OCN(C)CC1(C)C (stereo not given) | 0% | -12% | 4.55% | 0% | -7% | 7.2% | -1% | -8% | -0.9% | 1% | -15% | 36.1% | -2% | -3% | -3.75% | 2% | -12% | -1.05%
2 | CCCCCCCCN=C(N)c1ccc(C(=O)OCC2CCCCC2)cc1 | 98% (active) | 99% (active) | 99.6% (active) | 99% (active) | 100% (active) | 99.7% (active) | 99% (active) | 99% (active) | 99.7% (active) | 98% (active) | 99% (active) | 99.5% (active) | 98% (active) | 100% (active) | 99.6% (active) | 100% (active) | 100% (active) | 99.7% (active)
3 | O=c1[nH]c2ccc([N+](=O)[O-])cc2c2ccc(Cl)cc12 | 3% | 9% | 77.2% (active) | -5% | 25% | 51.8% | -11% | 16% | 61.8% | 1% | 3% | -0.3% | 0% | 2% | 7.4% | 11% | 40% | 71.7% (active)
4 | CNC(=O)OCc1c(COC(=O)NC)c(-c2ccc(OC)cc2)n2c1CCC2 | 28% | 33% | 28.4% | 19% | 21% | 74.9% (active) | 44% | 68% | 70.9% (active) | 38% | 43% | 73.7% (active) | 50% | 46% | 48.4% | 23% | 32% | 92.6% (active)
5 | C1=C(C2=C[P+](c3ccccc3)(c3ccccc3)C=C(c3ccccc3)O2)OC(c2ccccc2)=C[P+]1(c1ccccc1)c1ccccc1 | 7% | 15% | -10.1% | 4% | 8% | -7.05% | 5% | 15% | -5.35% | 5% | 2% | 71% (active) | 11% | 66% | 6.8% | 9% | 6% | 18.3%
